# Screens (PubChem BioAssay)
# This is a sample that favours compounds with a hit; in the whole collection about 21% have one here.
# CYP2C19 inh: blockers of cytochrome P450 2C19 activity – biochemical, luminescence, ADME assay, primary screen; P33261; CYP2C19 Supersomes, luciferin-H EGE luminescence, 30 min; inhibition, % at 5 µM; 21% of 96,000 active;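 active = CYP2C19 inhibition above a set limit at 5 µM in the primary screen, cut at about 50% in these data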;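 note: plate controls were negative control wells for no effect and 2.5 mM tranylcypromine positive control for full effect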
# CYP2C9 activ: human CYP2C9 activators, primary screen, biochemical, luminescence; 1.4% of 96,000 active; activation factor at 5 µM; recombinant CYP2C9, luciferin-H conversion; stronger effect = higher value; factor 1 = untreated enzyme, 0 = blocked; AID 1024, 2008;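 active = activation factor of 2 or more for CYP2C9 at a 5 µM dose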;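 note: 0 = sulfaphenazole-blocked wells and 1 = vehicle-only wells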
# Target sequence (P11712 whole entry, looked up): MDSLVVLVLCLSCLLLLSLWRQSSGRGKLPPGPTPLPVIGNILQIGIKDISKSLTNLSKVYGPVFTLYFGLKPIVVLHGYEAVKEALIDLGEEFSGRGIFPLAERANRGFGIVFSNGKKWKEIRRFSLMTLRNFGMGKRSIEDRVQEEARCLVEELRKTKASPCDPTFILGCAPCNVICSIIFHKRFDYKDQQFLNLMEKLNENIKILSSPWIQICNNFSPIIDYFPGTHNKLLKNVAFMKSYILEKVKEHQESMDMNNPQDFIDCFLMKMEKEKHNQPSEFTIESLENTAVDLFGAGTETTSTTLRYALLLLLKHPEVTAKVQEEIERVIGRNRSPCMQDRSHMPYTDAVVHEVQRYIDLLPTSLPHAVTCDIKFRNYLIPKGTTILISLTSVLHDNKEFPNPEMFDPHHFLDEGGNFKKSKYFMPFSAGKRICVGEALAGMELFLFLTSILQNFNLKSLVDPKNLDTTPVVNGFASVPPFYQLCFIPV
# CYP2C9 inh: blockers of cytochrome P450 2C9 activity – biochemical, luminescence, ADME assay, primary screen. P11712. CYP2C9 Supersomes, luciferin-H conversion. inhibition, % at 5 µM. 20% of 96,000 active;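 active = blocking of liver enzyme CYP2C9 beyond about 50% at 5 µM, limit read from the data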
# CYP2C19 activ: human CYP2C19 activators, primary screen, biochemical, luminescence; Cytochrome P450 2C19 (Homo sapiens), P33261; recombinant CYP2C19, luciferin-H EGE luminescence; stronger effect = higher value; 0 = fully inhibited enzyme, 1 = untreated enzyme; activation factor at 5 µM; 96,000 tested, under 10 active;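 active = activation factor of at least 2 at 5 µM in the primary screen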;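 note: 0 = wells with 2.5 mM tranylcypromine and 1 = vehicle-only wells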
# MRP-1 activ: H69AR viability gain despite doxorubicin, primary screen, MRP-1 activator project, H69AR cells, CellTiter-Glo; viability rescue; 0.61% of 140,000 active; viability increase, % at 10 µM; AID 799, 2007;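 active = viability gain under doxorubicin at or above a set limit, the compound median plus 3 SD, cut at about 4.7% in these data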;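 note: MRP-1 overexpressing cells given doxorubicin 25 µM after compound pretreatment; 18-22 h compound pretreatment then 72 h with doxorubicin before readout; 0% = doxorubicin-only wells and 100% = vehicle-treated cells without doxorubicin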
# MRP reversal: reversal of MRP1-mediated doxorubicin resistance, primary screen, H69AR cells, doxorubicin co-treatment; 0.04% of 85,000 active; differential viability (reversal), % at 10 µM; H69AR cells + 2 uM doxorubicin, CellTiter-Glo, 72 h;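 active = viability drop by adding the cancer drug above about 55%, with treated viability meeting a 40% cutoff, limit read from the data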;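 note: viability without doxorubicin minus viability with 2 µM doxorubicin for each compound; larger differential means the compound sensitizes cells more to doxorubicin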
# * hit, by the source's call; . = no result given.
SMILES,CYP2C19 inh,CYP2C9 activ,CYP2C9 inh,CYP2C19 activ,MRP-1 activ,MRP reversal
CC(=O)c1ccc(NC(=S)N2C(C)CCCC2C)cc1 (stereo not drawn),-10.6,1,-4.6,1.1,-0.1,.
Fc1ccccc1OCCCCCCN1CCCC1,14.4,0.9,12.3,0.9,-1.1,.
CCOc1ccc(Cl)cc1CSc1n[nH]c(CC)n1,93.6*,0.3,71.9*,0.1,0.0,-1.6
CCOc1ccc(-n2c(=S)sc3c(=O)[nH]c(SCC(=O)NCc4ccco4)nc32)cc1,1.8,0.6,39.9,1,-3.3,2.5
CCOC(=O)N1CCC(NC(=O)C(NC(=O)C2CCC(C)CC2)C(C)CC)CC1 (stereo not drawn),52.6*,0.7,26.1,0.5,-1.7,7.0
O=C(c1ccc(Cl)cc1)C(Cn1cncn1)C(Sc1ccccc1)c1ccccc1 (stereo not drawn),98.5*,0,100.3*,0,-2.7,.
c1cc(-c2noc(CC3CCCCC3)n2)ccn1,98.8*,0.2,77.0*,0,-0.9,2.8
COc1ccc(OC)c(N(CC(=O)Nc2ccccc2C(=O)NCc2ccco2)S(C)(=O)=O)c1,90.0*,0.1,91.4*,0.1,-2.6,8.0
O=C1c2ccccc2C(=O)N1c1ccc(S(=O)(=O)N2CCN(c3ccccc3)CC2)cc1,5.9,0.9,14.6,0.9,-1.3,-29.1
CCOC(=O)c1c(NCc2ccc3c(c2)OCO3)c2ccccc2[nH]c1=O,73.5*,0.9,13.4,0.3,-0.5,5.0
S=C(Nc1ccc(Br)cc1)NC1CCCCC1,.,.,.,.,-3.7,.
CC(=O)c1cc(-c2ccccc2)n(CC(=O)Nc2ccc(C)c(C)c2)c1C,.,.,.,.,-4.5,.
O=C(c1cccnc1)N1CCN(Cc2ccccc2Br)CC1,79.6*,1.1,-5.4,0.2,-0.4,17.7
COc1cc2c(cc1OC)/C(=C/c1ccc(Br)cc1)C(=O)OC2,.,.,.,.,-4.7,.
Nc1cc(N)nc(SCc2nnnn2-c2ccc(Cl)cc2)n1,.,.,.,.,-1.4,.
Cc1nn2c(=O)cc(CSc3nc4ccccc4[nH]3)nc2s1,58.3*,0.8,15.0,0.4,-3.0,5.2
CC(C)Cn1c(N2CCN(C(=O)c3cccs3)CC2)nc2ccccc21,-0.3,0.8,24.5,1,-3.5,-14.1
CCCCCCCCc1nnc(NC(=O)c2ccco2)s1,28.3,0.6,43.0,0.7,-1.5,0.7
CCOC(=O)c1cc2oc(C(c3nnnn3C3CCCCC3)N3CCOCC3)cc2[nH]1 (stereo not drawn),.,.,.,.,-4.7,-76.5
Cc1ccc(-c2csc3ncn(/N=C/N(C)C)c(=O)c23)o1,74.2*,0.8,23.4,0.3,-1.1,-12.6
O=C(CCC(=O)N/N=C/c1ccccc1O)NCc1ccccc1,.,.,.,.,4.5,.
COc1ccc2c(c1)C(C)CC(C)(C)N2C(=O)CSc1ncn[nH]1 (stereo not drawn),88.2*,0.4,63.9*,0.1,3.0,13.4
O=C(Cn1cccc1C(=O)c1ccccc1)NCc1ccccc1,42.1,1.2,-15.7,0.6,0.9,11.4
CCOc1cc(S(=O)(=O)NC2CC2)c(OCC)cc1-n1cnnn1,79.9*,0,95.3*,0.2,-0.5,17.2
CC(C)CNC(=O)C1CCCN1S(=O)(=O)c1ccc(Cl)cc1 (stereo not drawn),31.1,0.9,7.7,0.7,-0.8,-13.4
Cc1cc(C)c(S(=O)(=O)c2ccccc2)c(N(C)C)n1,63.6*,0.6,41.8,0.4,-3.4,.
COC(=O)c1ccc(NC(=O)NS(=O)(=O)c2ccc(C)cc2)cc1,-5.6,1.1,-13.0,1.1,-0.8,-0.9
COc1ccccc1Cc1nc2ccccc2n1S(=O)(=O)c1ccc(Cl)cc1,.,.,.,.,-1.9,.
CCc1cc(OCCCCNCc2ccccc2)ccc1Cl,.,.,.,.,-4.3,.
Cc1ccc(N(CC(=O)Nc2ccccc2C(=O)NCc2ccco2)S(=O)(=O)c2ccccc2)cc1C,92.2*,0,98.3*,0.1,0.9,.
